A selection: hits, their analogues and other compounds. The true share with any hit is near 12%.
KCC2 mod – KCC2 cotransporter modulators, thallium flux, primary screen, cell-based, HEK293 KCC2, FluoZin-2 fluorescence, MLSMR; Solute carrier family 12 member 5 (Homo sapiens), Q9H2X9; KCC2 cells, thallium flux FluoZin-2 fluorescence; B-score of Tl+ flux slope (higher = more flux/activation; lower = inhibition) at 10 µM; actives 2.2% (n = 190,000); AID 1456, 2008;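 active = thallium flux slope and its plate-corrected score both differing from the plate sample mean at a set confidence after two filtering rounds, in either direction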;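 also: slope of fluorescence scaled to starting intensity during 10 to 20 s after thallium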
WT yeast gro inh – growth inhibition of WT strain, primary screen, mitochondrial fusion inhibitor project, WT and mutant strains, chemical genetic; AID 1362, 2008; inhibition, % at 10 µM; actives 2.1% (n = 190,000); mitochondrial fusion phenotypic screen; in the data active = inhibition above about 58%; tested in S. cerevisiae
Lmaj promast – Leishmania major promastigote growth inhibition, primary screen. Leishmania major promastigotes, resazurin fluorescence viability. inhibition, % at 10 µM. actives 9% (n = 200,000); in the data active = inhibition above about 50%;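 also: promastigotes grown with compound for 44 hours at 28 °C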
m-calpain inh – inhibitors of pig calpain II, primary screen, biochemical, fluorogenic peptide substrate, 1536-well; purified calpain II, 30 min; inhibition, % at 16 µM; actives 0.37% (n = 220,000); AID 1236, 2008;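 active = inhibition above about 50%, limit read from the data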
ROMK mod – ROMK potassium channel modulators, primary screen, cell-based, thallium flux, MLSMR library; Tet-inducible ROMK, thallium flux fluorescence; actives lie on both sides; B-score at 10 µM; actives 2% (n = 130,000); AID 1918, 2009; ATP-sensitive inward rectifier potassium channel 1 (Homo sapiens), P48048;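 active = signal ratio slope over the read window, or its plate-corrected B-score, at least 3 SD from the plate mean, either direction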;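 also: B-score of the F/F0 ratio slope over 7 to 12 s after thallium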
Target sequence (P48048 whole entry, looked up): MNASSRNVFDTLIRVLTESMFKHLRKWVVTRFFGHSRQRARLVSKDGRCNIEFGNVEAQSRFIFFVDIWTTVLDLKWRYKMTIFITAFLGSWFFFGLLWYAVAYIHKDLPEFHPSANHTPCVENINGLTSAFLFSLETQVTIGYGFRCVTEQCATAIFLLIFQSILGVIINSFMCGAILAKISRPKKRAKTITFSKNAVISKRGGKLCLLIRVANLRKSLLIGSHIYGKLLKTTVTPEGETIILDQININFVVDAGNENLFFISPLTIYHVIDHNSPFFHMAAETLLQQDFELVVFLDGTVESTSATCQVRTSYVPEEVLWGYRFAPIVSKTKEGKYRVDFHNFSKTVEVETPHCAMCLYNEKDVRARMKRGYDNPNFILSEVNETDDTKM
* = called active by the depositor; i = inactive; nt = no result shown; ! = not active in a repeat.

SMILES	KCC2 mod	WT yeast gro inh	Lmaj promast	m-calpain inh	ROMK mod
Cc1ccc(C(C(=O)NC2CCCC2)N(C(=O)Cc2cccs2)c2ccc3c(c2)OCCO3)cc1 (stereo not given)	nt	19.4	16.4	-49.5	nt
COc1ccc(OCCC(=O)NCCN2CCOCC2)cc1	0.17	-9.5	-0.8	13.7	nt
CCOC(=O)C(=CNc1cc(C)ccc1-n1cccc1)C(=O)OCC	-1.47	nt	nt	2.6	-0.227
C=CCn1c(SCC(=O)NCCc2ccccc2)nnc1C(C)NC(=O)c1cccs1 (stereo not given)	0.142	-3.7	-0.2	-3.5	nt
CC(C)(C)C(=O)NC(=S)Nc1ccc(C(F)(F)F)cc1	1.67	nt	nt	7.5	-0.257
CCCCNC(=S)NC(=O)c1ccccc1Br	34.7*	4.0	-8.3	23.8	-0.42
CC(=O)c1ccc(NC(=O)c2ccc(S(=O)(=O)N3CCCC3)cc2)cc1	0.432	-27.6	98.0*	-0.1	nt
CC(=O)Nc1cccc(Oc2ncnc3scc(-c4ccc(C(C)C)cc4)c23)c1	-2.57	71.9*	14.0	-43.6	-1.81
C/C(=N\NC(=O)NC1CCCCC1)C1CCCCC1	0.188	-0.2	95.3*	16.8	0.368
COc1ccc(-c2cc3nc(-c4ccccc4)cc(N4CCCC(O)C4)n3n2)cc1 (stereo not given)	0.515	68.2*	32.0	i	-0.0244
CC(=O)CCC(=O)N1CCCC(CNC(=O)c2ccc(-c3ccccc3)cc2)C1 (stereo not given)	-1.93	-23.9	-4.1	-24.6	nt
Cc1ccc(N=Cc2c(O)n(-c3cc(Cl)ccc3N3CCOCC3)c(=O)c3ccccc23)cc1C	-0.081	8.2	69.8*	-29.0	-0.194
CC1(C)CC(=O)c2cc(C(=O)NCc3ccco3)c(=O)n(-c3ccccc3)c2C1	1.15	-0.1	44.0	-12.1	0.706
Cc1ccc(Sc2ncnc3onc(C)c23)c(C)c1	-0.896	60.6*	13.0	-28.1	-1.07
Cc1ccc(-c2nnn(CC(=O)N(c3ccccc3F)C(C(=O)NC3CCCC3)c3ccco3)n2)o1 (stereo not given)	0.12	-14.2	11.8	11.2	0.0185
CCOc1cc(CN2CCCC(C(=O)c3cccc(C(F)(F)F)c3)C2)ccc1O (stereo not given)	-0.0369	-8.6	54.2*	-5.7	1.47
O=c1cc2c(nn1Cc1ccc(Cl)cc1)-c1ccccc1CC2	-3.69	59.5*	-0.8	12.3	-1.71
CN1CCN(CCCN2c3ccccc3Sc3ccc(C(F)(F)F)cc32)CC1	0.295	92.6*!	85.5*	-5.3	nt
Cc1ccc(NS(=O)(=O)c2ccc(N3CCN(c4ccc(O)cc4)CC3)c([N+](=O)[O-])c2)c(C)c1	0.809	52.9	97.7*	12.5	1.33
CCN(Cc1ccncc1)Cc1cn(C)nc1-c1ccc(Oc2ccccc2)cc1	-1.81	55.6	96.3*	-9.1	0.0383
CN(C)CCCN(C(=O)/C=C/c1cccs1)c1nc2ccc(F)cc2s1	1.02	85.8*	16.5	-31.1	-0.276
O=C(COC(=O)C1CC2C=CC1C2)NCCc1ccccc1 (stereo not given)	0.147	11.0	5.2	-2.5	nt
Cc1nc(C(=O)Nc2cccc(Cl)c2)nn1-c1cc(OC(C)C)c(Cl)cc1Cl	nt	66.7*	0.3	-55.9	nt
Cc1c(N(C(=O)c2ccccn2)C2(C(=O)NC3CCCCC3)CCCCC2)c(=O)n(-c2ccccc2)n1C	-1.84	-13.9	-6.0	20.0	1.17
Cc1ccccc1NC(=O)c1c(Cl)nc(C)c(Cl)c1C	0.901	-0.8	-1.9	-2.5	0.0511
SMILES	KCC2 mod	WT yeast gro inh	Lmaj promast	m-calpain inh	ROMK mod
CC(C)c1ccc(NC(=S)NC2CCCCCC2)cc1	-0.564	46.5	22.6	14.8	0.759
COc1cccc(NC(=O)C(Cc2ccccc2)n2cccc2)c1 (stereo not given)	0.648	nt	nt	-5.2	-0.0112
CCSc1nnc(NC(=O)CSc2ncccn2)s1	1.04	-4.5	1.1	14.4	-0.178
C#CC[N+](C)(C)CC#Cc1ccccc1	0.851	-5.3	-3.6	-7.0	0.0658
CC(C)(CNc1ccc([N+](=O)[O-])cc1Cl)CNS(C)(=O)=O	-0.0331	-17.9	19.2	19.7	-0.53
CC(C)CC(NC(=O)CCl)c1ccccc1 (stereo not given)	-0.838	-16.6	10.8	-10.5	0.731
COCCn1c(SCC(=O)N(C)C2CCS(=O)(=O)C2)nc2ccccc2c1=O (stereo not given)	0.283	5.4	-1.7	16.0	-0.0229
COc1ccccc1C1CCN(C(=O)c2ccco2)CC1	-0.423	nt	nt	17.0	nt
O=C1c2[nH]nc(-c3ccccc3O)c2C(c2ccccc2)N1Cc1ccco1 (stereo not given)	0.243	-11.2	78.0*	-65.5	-2.5
Oc1ccc2ccccc2c1N=Nc1ccccn1	2.95	11.1	99.5*	8.5	-0.327

Source: PubChem BioAssay (several laboratories)
